Test [1] in a line: qHTS assay to identify small molecule antagonists of the estrogen related receptor signaling pathway with the pleiotropic PPARgamma coactivator (PGC) from Tox21 10K library - cell viability counter screen (AID 1224840; active means well fitted cell-killing curve with a large enough effect in the repeat runs, not every such curve was filed as active; further: nearly all actives have a fitted effect of over 40% in size). A digest of the protocol:
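PGC/ERR cells (2,000/well) plated 6 h, then compound-treated for 17.5 h at 37 C. Viability measured by CellTiter-Fluor fluorescence after 30 min at 37 C, multiplexed with the pathway assay.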
Background: Quantitative high-throughput screening tests each substance at several concentrations.

The nature of test [2]: qHTS assay to identify small molecule antagonists of the estrogen related receptor signaling pathway with the pleiotropic PPARgamma coactivator (PGC) from Tox21 10K library (AID 1224841; call rule not given here; further: actives are mostly falling curves and most rising ones were filed inactive; nearly all actives have a fitted effect of over 50% in size; further: potency means the concentration at half of the fitted maximal effect). A digest of the protocol: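 PGC/ERR cell line, 2,000 cells/well, pre-incubated 6 hours at 37 C, then exposed to compounds for 18 hours at 37 C; luciferase read with One-Glo luminescence after 30 min at room temperature.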

Test [3] can be described thus: qHTS assay to identify small molecule agonists of the estrogen related receptor signaling pathway with the pleiotropic PPARgamma coactivator (PGC) from Tox21 10K library (AID 1224842). Further: nearly all actives have a fitted effect of over 15% in size. Further: potency means the concentration at half of the fitted maximal effect. A digest of the protocol:
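PGC/ERR reporter cell line, 2,000 cells per well, incubated 6 h at 37 C before 23 nL compound in DMSO was added. After 18 h at 37 C, One-Glo luminescence read following 30 min at room temperature.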

Test [4] concerns the target Thyrotropin receptor (Homo sapiens) (UniProt P16473). The test can be described thus: qHTS assay to identify small molecule agonists of the thyroid stimulating hormone receptor (TSHR) signaling pathway (AID 1224843; calls by dose curve; further: nearly all actives have a fitted effect of over 45% in size). A digest of the protocol: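 Steps: seed 800 TSHR-HEK293 cells per well; add test compound and hold 30 min at ambient temperature; dispense cAMP-d2 then anti-cAMP cryptate; incubate 1 h at ambient; measure fluorescence intensity.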

Test [5] can be described thus: qHTS assay to identify small molecule agonists of the hypoxia (HIF-1) signaling pathway - cell viability counter screen (AID 1224844; calls by dose curve; further: nearly all actives have a fitted effect of over 50% in size). The gist of the method: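 HRE-bla ME-180 cells, 2,000/well in 0.5% dialyzed FBS medium, treated 17 h at 37C with compounds. Viability read in the same wells as the bla reporter, by CellTiter-Glo luminescence after 30 min at room temperature.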

The nature of test [6]: qHTS assay to identify small molecule antagonists of the estrogen related receptor (ERR) signaling pathway from Tox21 library (AID 1224848). Further: nearly all actives have a fitted effect of over 50% in size. Further: potency means the concentration at half of the fitted maximal effect. A digest of the protocol:
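Luminescent reporter read-out (ONE-Glo) from NTP's ERR cell line after 18 h treatment at 37 C with DMSO-dissolved Tox21 compounds; cells pre-plated 6 h beforehand at 2,000 per well.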

A short description of test [7]: qHTS RealTime-Glo MT Cell Viability Assay in HepG2 cells - 24 hour (AID 1224867). Further: nearly all actives have a fitted effect of over 50% in size. A digest of the protocol:
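HepG2 cells (600/well) were dispensed with RealTime-Glo reagents, incubated 5 h at 37 °C, then treated with compounds in DMSO for up to 40 h. Nonlytic NanoLuc luminescence reflecting viable cells was read at each stated time point.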

Test [8] is described as follows: qHTS RealTime-Glo MT Cell Viability Assay in HEK293 cells - 32 hour (AID 1224868). Further: nearly all actives have a fitted effect of over 50% in size. Further: potency means the concentration at half of the fitted maximal effect. On activity change, negative = cytotoxic: top concentration of the series differs between compounds. A digest of the protocol: (§1)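 HEK293 cells seeded with NanoLuc/prosubstrate reagent, rested 5 h at 37 C, then dosed and kept at 37 C up to 40 h. Nonlytic real-time luminescence from viable cells read at 0, 8, 16, 24, 32 and 40 h.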
The nature of test [9]: A CellTox Green Cytotoxicity Assay to monitor cytotoxicity in HEK293 cells - 0 hour (AID 1224869). Further: nearly all actives have a fitted effect of over 50% in size. A digest of the protocol:
(§2)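 HEK293 cells, 600/well, were preincubated 5 hours and then exposed to compounds at 37 C for up to 40 hours. A cell-impermeant cyanine dye staining dead-cell DNA was read by fluorescence at 0, 8, 16, 24, 32 and 40 h time points.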

Test [10] in a line: qHTS RealTime-Glo MT Cell Viability Assay in HepG2 cells - 40 hour (AID 1224870). Further: nearly all actives have a fitted effect of over 50% in size. The gist of the method:
(§3)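 HepG2 cells (600/well) mixed with RealTime-Glo MT reagent, settled 5 h at 37 C/5% CO2 before compound addition. Nonlytic NanoLuc luminescence from viable-cell prosubstrate reduction read repeatedly during 40 h treatment at 37 C.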

Test [11] can be described thus: A CellTox Green Cytotoxicity Assay to monitor cytotoxicity in HEK293 cells - 40 hour (AID 1224871). Further: nearly all actives have a fitted effect of over 45% in size. The gist of the method:
as §2

A short description of test [12]: qHTS RealTime-Glo MT Cell Viability Assay in HepG2 cells - 8 hour (AID 1224873). Further: nearly all actives have a fitted effect of over 55% in size. A digest of the protocol: as §3
A short description of test [13]: qHTS RealTime-Glo MT Cell Viability Assay in HEK293 cells - 40 hour (AID 1224874). Further: nearly all actives have a fitted effect of over 50% in size. Further: potency means the concentration at half of the fitted maximal effect. To be noted: RealTime-Glo luminescence; max response: active compounds read low. The gist of the method: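 600 cells/well were plated with the nonlytic NanoLuc/prosubstrate reagent, pre-incubated 5 h, then given 23 nL of compound in DMSO. Incubation at 37 C for 40 h, with luminescence from viable-cell-reduced substrate read repeatedly from 0 h.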

Test [14] in a line: A CellTox Green Cytotoxicity Assay to monitor cytotoxicity in HEK293 cells - 24 hour (AID 1224875). Further: nearly all actives have a fitted effect of over 45% in size. The gist of the method:
as §2

The nature of test [15]: qHTS assay to identify small molecule agonists of H2AX (AID 1224845; active means well fitted activation curve with a large enough effect in the signal ratio in the repeat runs, not every such curve was filed as active; the % refers to the signal ratio; further: potency means the concentration at half of the fitted maximal effect). The gist of the method:
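Wild-type CHO-K1 cells, plated overnight, exposed 3hr at 37C to 15 concentrations (0.76% DMSO final). Lysed, then HTRF anti-pH2AX (S139) cryptate and anti-H2AX-d2 antibodies, 24 hr room temperature; 665/620 nm emission read.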

A short description of test [16]: qHTS assay to identify small molecule agonists of the hypoxia (HIF-1) signaling pathway (AID 1224846; active means well fitted activation curve with a large enough effect in the signal ratio in the repeat runs, not every such curve was filed as active; the % refers to the signal ratio). The gist of the method:
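HRE-bla ME-180 beta-lactamase reporter cells in medium with 0.5% dialyzed FBS, pre-incubated 5 h then exposed to compounds 17 h at 37C, 5% CO2; reporter induction read with CCF4-AM FRET substrate.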

Test [17] can be described thus: qHTS assay to identify small molecule agonists of H2AX - cell viability counter screen (AID 1224847; calls by dose curve; further: top concentration of the series differs between compounds; nearly all actives have a fitted effect of over 30% in size). The gist of the method: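 CHO-K1 cells plated overnight at 37C, then exposed 3 h at 37C to compounds at 15 concentrations (0.76% DMSO final). Viability by CellTiter-Glo luminescence after 30 min at room temperature.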
Test [18] in a line: qHTS RealTime-Glo MT Cell Viability Assay in HEK293 cells - 16 hour (AID 1224872). Further: nearly all actives have a fitted effect of over 50% in size. Further: potency means the concentration at half of the fitted maximal effect. On activity change, negative = cytotoxicity: top concentration of the series differs between compounds. The gist of the method:
as §1

Test [19] in a line: qHTS assay to identify small molecule agonists of the estrogen related receptor (ERR) signaling pathway from Tox21 library (AID 1224849; calls by dose curve; further: nearly all actives have a fitted effect of over 15% in size). To be noted: ERR reporter cell line, ONE-Glo luciferase, 18 h; at 92.4 µM (top of the series) unless noted. A digest of the protocol:
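ERR reporter cells (NTP line) pre-incubated 6 hours at 37 C, then exposed to compounds for 18 hours at 37 C. ONE-Glo luciferase luminescence was read after 30 minutes at room temperature.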

Test [20] is described as follows: A CellTox Green Cytotoxicity Assay to monitor cytotoxicity in HepG2 cells - 16 hour (AID 1224876). Further: nearly all actives have a fitted effect of over 45% in size. The gist of the method:
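HepG2 cells, 600/well, preincubated 5 h with CellTox Green dye, then exposed to Tox21 compounds in DMSO at 37 C for up to 40 h. Dead-cell DNA fluorescence read at the indicated time point.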

The structures appear in SMILES notation. Values without a mark were called inactive. Results filed as inconclusive are left out. Active and inactive are the calls of the source. Unless noted, the call rests on the fitted dose curve; in most records, active means well fitted curve in the direction sought with a large enough effect in the repeat runs; inconclusive means weak or mixed curves; inactive means no such curve, though single readings can be large; an effect the other way counts as inactive or inconclusive.
On the % scale 0 is the no-effect control and ±100 the full control effect.

Thyrotropin receptor (Homo sapiens), sequence (P16473 whole entry, looked up): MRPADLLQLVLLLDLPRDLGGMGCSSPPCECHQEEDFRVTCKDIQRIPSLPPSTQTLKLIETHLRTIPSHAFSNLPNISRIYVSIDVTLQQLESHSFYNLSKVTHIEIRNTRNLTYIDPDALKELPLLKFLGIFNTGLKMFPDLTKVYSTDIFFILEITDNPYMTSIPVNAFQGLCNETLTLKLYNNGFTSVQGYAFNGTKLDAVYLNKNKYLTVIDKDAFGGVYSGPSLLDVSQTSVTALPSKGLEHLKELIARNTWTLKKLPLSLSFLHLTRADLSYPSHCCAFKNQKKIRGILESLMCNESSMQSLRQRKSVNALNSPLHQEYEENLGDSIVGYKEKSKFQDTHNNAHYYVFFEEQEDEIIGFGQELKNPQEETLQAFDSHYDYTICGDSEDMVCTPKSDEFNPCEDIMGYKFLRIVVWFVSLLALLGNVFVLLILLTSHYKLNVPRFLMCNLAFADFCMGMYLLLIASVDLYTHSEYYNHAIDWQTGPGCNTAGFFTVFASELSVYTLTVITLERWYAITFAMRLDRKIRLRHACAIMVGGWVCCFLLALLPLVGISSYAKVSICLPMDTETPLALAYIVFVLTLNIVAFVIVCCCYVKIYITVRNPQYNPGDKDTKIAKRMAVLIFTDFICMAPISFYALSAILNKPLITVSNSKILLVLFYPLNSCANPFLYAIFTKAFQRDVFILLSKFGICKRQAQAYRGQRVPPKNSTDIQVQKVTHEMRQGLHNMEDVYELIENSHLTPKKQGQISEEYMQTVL

With `c1ccc(-c2ccc(C(c3ccccc3)n3ccnc3)cc2)cc1` (stereo not given), the Potency entry in [1], in test [3], in [4], in test [5], in [7] and in test [9] was “inactive” throughout. The Potency result in [10], in test [11], in test [12] and in test [14] was “inactive” throughout. The Potency in [2] is 29.8 µM (active); in test [6], 23.7 µM (active); in test [8] it was 30.1 µM (active); in [13], 26.8 µM (active).
With `Cc1c[nH]c(=O)[nH]c1=O`, the Potency entry in test [1], in [2], in test [3], in test [4], in [5] and in [15] was “inactive” in each case. Besides, the Potency entry in [16], in [17], in test [6], in test [7], in test [8] and in test [9] was “inactive” throughout. Besides, the Potency result in test [10], in [11], in test [18], in test [12] and in test [14] was “inactive” in each case. Moreover, the max response in [13] is 10.6%.
Take `CCCCCCCCSCc1cc(C)c(O)c(CSCCCCCCCC)c1`: the Potency result in test [1], in [2], in [3], in [4], in test [5] and in test [15] was “inactive” in each case. The Potency entry in test [16], in test [17], in test [6], in [7], in test [8] and in [9] was “inactive” throughout. Also, the Potency result in test [10], in [11], in test [12], in [14] and in test [20] was “inactive” in each case. In addition, the activity change, positive = activation in [19] is 3.09%. Besides, the max response in test [13] was -17.7%.
With `O=C(O)C[C@H](O)C[C@H](O)/C=C/c1c(C2CC2)nc2ccccc2c1-c1ccc(F)cc1`, the figures for the viability change, negative = cytotoxic in [1] and in test [12] were -0.117% [at 19 µM] and 4.17% [at 15.8 µM], respectively. The activity, negative = inhibition in test [2] was 10.6% [at 19 µM]; in test [6], 60.7% [at 19 µM]. Further, the values for the activation in test [3], in test [4] and in test [16] were -0.0293% [at 19 µM], -24.9% [at 19 µM] and 0.144% [at 15.8 µM], respectively. Moreover, the activity change, negative = cytotoxicity was -17.5% [at 15.8 µM] in test [5], -0.332% [at 31.6 µM] in [17], -20.3% [at 15.8 µM] in [7] and 7.11% [at 15.8 µM] in test [18]. In addition, the activation (H2AX phosphorylation) in [15] is -2.12% [at 31.6 µM]. For the same compound, the activity change, negative = cytotoxic in test [8] was -6.08% [at 15.8 µM]; in test [10], -27.7% [at 15.8 µM]. Besides, the cytotoxicity in test [9] was -2.87% [at 15.8 µM]. Further, the cytotoxicity increase was 1.42% [at 15.8 µM] in test [11] and 7.91% [at 15.8 µM] in test [20]. In addition, the max response in test [13] was -20.4%. In test [14], the activity change is 1.41% [at 15.8 µM, active compounds read high].
Take `Nc1ccc2c(S(=O)(=O)O)cccc2c1S(=O)(=O)O`: the Potency entry in [1], in test [2], in test [3], in test [4], in test [5] and in [16] was “inactive” in each case. The Potency result in test [17], in test [6], in test [7], in [8], in test [9] and in test [10] was “inactive” in each case. For the same compound, the Potency result in test [18], in [12], in [14] and in test [20] was “inactive” throughout. Also, the max response in test [13] is 5.38%.
Turning to `CCCOC(=O)c1ccc(O)cc1`, the Potency entry in test [1], in test [2], in test [4], in [5], in [15] and in test [17] was “inactive” throughout. Moreover, the Potency entry in test [6], in test [7], in test [9], in test [10], in test [11] and in test [12] was “inactive” throughout. Further, the Potency entry in test [14] and in [20] was “inactive” throughout. The values for the Potency in test [3] and in [18] were 10.9 µM (active) and 49 µM (active), respectively. Further, in test [19], the activity change, positive = activation is 17.7% (active).
With `Nc1ccc(Oc2cccc(Oc3ccc(N)cc3)c2)cc1`, the Potency result in test [1], in test [3], in [4], in test [5], in [16] and in test [7] was “inactive” throughout. In addition, the Potency result in test [9], in [10], in test [11], in test [12], in test [14] and in [20] was “inactive” each time. Besides, the Potency in test [2] was 8.63 µM (active); in test [15], 113 µM (active); in test [6] it was 4.33 µM (active). Also, in test [19], the activity change, positive = activation is -57.1%.

The values are drawn from PubChem BioAssay (Tox21).
